Screening data as filed in PubChem.
esBAF inh = Bmi1 luciferase reporter increase in mESCs, primary screen, esBAF inhibitor project, mouse ES cells, Bmi1 luciferase knock-in, single point | 24 h; 100% = twice the neutral-well signal | 350,000 compounds, 2% hits | reporter increase, % at 12.5 µM; in the data active = activation above about 40%; inconclusive = no clear call, values can overlap the other calls;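 also: a rise in the Bmi1 reporter signal indicates esBAF inhibition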
HSF-1 act = HSF-1 activators, primary screen, NIH3T3-HGL cells, MG132 stress, luminescence, single point | NIH3T3-HGL HSF-1 luciferase reporter, 8 h; 100% = twice DMSO control signal | activation, % at 9 µM | 300,000 compounds, 1.7% hits;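 active = mean replicate activation of at least 50% with a set share of replicates each reaching 50%; inconclusive = only one of those two conditions met; inactive = mean below 50% and too few replicates reaching it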
HSF1 inhib = HSF1 inhibitors in luciferase reporter cells, primary screen, cell-based, NIH3T3, luminescence. NIH3T3-HGL HSE-luciferase, MG132-induced, luminescence 8 h; active compounds read low. activity change, negative = inhibition, % at 7.5 µM (by protocol). 300,000 compounds, 0.77% hits;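 active = more than half of replicate wells show activity change below -50%, luminescence cut by over half; inconclusive = some wells, but at most half, below -50%; inactive = no replicate well below -50%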;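 also: luciferase reports HSF-1 transcriptional activity via heat shock element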
Vif inh = HIV Vif self-association inhibitors, primary screen, imaging, HEK293T, single point; HEK293T cells, Vif self-association by quenched fluorescence, 24 h; inhibition, % at 7.49 µM; 340,000 compounds, 0.35% hits; AID 602346, 2012; in the data active = inhibition above about 50%, passing the limit was not always enough; inconclusive = no clear call, values can overlap the other calls; inactive = below about 31%
Each line names hits and unclear results; the compound was inactive in the other large screens. Rows were chosen to be rich in hits. Some 3.4% of all compounds tested hit in one or more screens of this group.

CC(=O)/C=C/n1c(=S)oc2ccccc21	HSF-1 act 141.4 (no result: esBAF inh, Vif inh)
COc1ccccc1NC1=C(Cl)C(=O)N(c2ccccc2)C1=O	none (no result: esBAF inh)
COc1cccc(S(=O)(=O)N[C@@H]2C=C[C@@H](CC(=O)NCc3ccc(Cl)cc3)O[C@@H]2CO)c1	none (no result: HSF-1 act, HSF1 inhib, Vif inh)
Cc1cccc(NC(=O)CCNC(=O)c2ccc(Br)cc2)c1	esBAF inh 54.1
Cc1cc2ncc(-c3ccccc3)nc2cc1C	none
Cc1nnc(NC(=O)CSc2nnc(NC(=O)C(C)(C)C)s2)s1	Vif inh 75.4
COc1cc(NC(=O)CSc2nc(C)cs2)cc(OC)c1	HSF1 inhib -81
Cc1ccc2[nH]c(C(=O)N3CCOCC3)cc2c1	none
CN(C(=O)c1ccc2c(c1)CCN2S(C)(=O)=O)c1ccccc1	none
COCCNC(=O)Cn1cnc2c1c(=O)n(C)c(=O)n2C	HSF-1 act 56
Cc1cc(NC(=O)CSc2nc3c(C)ccc(C)c3cc2C#N)no1	none
COc1ccc(Cl)cc1/C=C/c1ccc2cccc(O)c2n1	none (no result: esBAF inh)
O=C(C[C@H]1C[C@@H]2c3cc(NC(=O)Nc4ccccc4F)ccc3O[C@@H]2[C@@H](CO)O1)NC1CCCC1	none (no result: HSF-1 act, HSF1 inhib, Vif inh)
CCOC(=O)C1CCN(C(=O)COc2cc(C)c(Br)cc2C)CC1	HSF1 inhib -63
Cc1ccc(C(=O)O/N=C(\N)c2ccc(Br)cc2)cc1	esBAF inh 82
COc1ccc(NC(=O)N(C)C[C@H]2Oc3c(NC(=O)Nc4ccc(F)cc4)cccc3C(=O)N([C@H](C)CO)C[C@@H]2C)cc1	none (no result: HSF-1 act, HSF1 inhib, Vif inh)
COc1ccc(C(=O)Cc2cc3cccc(OC)c3oc2=O)cc1	esBAF inh inconclusive
Cc1cccc(N(C(=O)c2ccc(CN3CCOCC3)o2)C(C(=O)NC(C)(C)C)c2ccc(F)cc2)c1 (configuration not stated)	HSF-1 act 64 (no result: esBAF inh)
Cc1csc(SCC(=O)Nc2cc(S(=O)(=O)N3CCCC3)ccc2Cl)n1	HSF1 inhib -54 (no result: esBAF inh)
CCn1c(S(=O)(=O)O)nc2ccccc21	HSF1 inhib -69.0
Cc1cn(Cc2ccccc2Cn2cc(C)c(=O)[nH]c2=O)c(=O)[nH]c1=O	HSF-1 act 70.6 (no result: esBAF inh)
Cc1ccc(C(=O)Oc2oc(-c3ccco3)nc2C=Nc2ccc(Cl)cc2)cc1	HSF-1 act 86 (no result: esBAF inh)
C[C@H](CO)N1C[C@H](C)[C@@H](CN(C)C(=O)CN(C)C)Oc2cc(-c3cncnc3)ccc2S1(=O)=O	none (no result: HSF-1 act, HSF1 inhib, Vif inh)
Cc1ccccc1S(=O)(=O)N1C[C@H](O)COC[C@H]2O[C@H](CC(=O)NCc3ccccc3Cl)CC[C@@H]21	none (no result: HSF-1 act, HSF1 inhib, Vif inh)
C[C@@H]1CN([C@@H](C)CO)C(=O)c2cc(NS(=O)(=O)c3cccs3)ccc2O[C@@H](C)CCCCO[C@@H]1CN(C)Cc1ccc(C(F)(F)F)cc1	none (no result: HSF-1 act, HSF1 inhib, Vif inh)
O=C(CSC(=S)N1CCCCC1)Nc1ncc2c(n1)CC(c1ccco1)CC2=O (configuration not stated)	none (no result: esBAF inh)
CS(=O)(=O)Nc1ccc2c(c1)[C@H]1C[C@@H](CC(=O)NCc3ccc(Cl)cc3)O[C@H](CO)[C@H]1O2	none (no result: HSF-1 act, HSF1 inhib, Vif inh)
COc1cc(C)ccc1OCCOc1ccccc1Cl	esBAF inh 77
Cc1nc2cc3nc(C)sc3cc2s1	esBAF inh 50
Clc1ccc(N=c2ssnc2Cl)nc1	HSF-1 act 130 (no result: esBAF inh)
O=C(CSc1ccc(Cl)cc1)Nc1ccccc1	none (no result: HSF-1 act, HSF1 inhib)
CCC(=O)N1C[C@@H](C)[C@@H](OC)CN(C)C(=O)c2cc(NC(=O)C3CC3)ccc2OC[C@H]1C	none (no result: HSF-1 act, HSF1 inhib, Vif inh)
COC1CCN(C(=O)c2ccc3oc(C(C)C)nc3c2)CC1	none
C[C@H]1CN([C@@H](C)CO)C(=O)c2c(c3ccccc3n2C)-c2ccccc2CO[C@H]1CN(C)S(=O)(=O)Cc1ccccc1	none (no result: HSF-1 act, HSF1 inhib, Vif inh)
Cc1ccc(-c2ccc(=O)n(CC(=O)NCCN3CCCCC3C)n2)cc1 (configuration not stated)	none (no result: HSF-1 act, HSF1 inhib)
Cc1ccc(C)c(NC(=O)CN(C)C(=O)c2cccc(S(=O)(=O)N3CCCC3)c2)c1	Vif inh 53 (no result: HSF-1 act, HSF1 inhib)
Cc1ccc(-n2ncc3c(=O)n(CC#N)cnc32)cc1C	none
CCCn1c(CNc2ccc(Br)cc2)nc2ccccc21	esBAF inh 48.2 (no result: Vif inh)
Cc1oc(-c2ccc3c(c2)OCCO3)cc1C(=O)O	HSF1 inhib -72.0 (no result: esBAF inh)
O=C(Nc1ccc(F)c(Cl)c1)C1CC2CCC1C2 (configuration not stated)	HSF-1 act 70
COc1ccc(/C(N)=N/OC(=O)c2ccc(C)c([N+](=O)[O-])c2)cc1	esBAF inh 70
Cc1ccc(-c2ccc(=O)n(CCC(=O)NCCN3CCCCC3C)n2)cc1 (configuration not stated)	HSF1 inhib -75
O=C(COc1ccc2c(c1)OCO2)Nc1ccc(Cl)cn1	esBAF inh 46
COc1ccc(OCC(=O)N2CCN(c3cccc(C(F)(F)F)c3)CC2)cc1	HSF1 inhib -86.8 (no result: esBAF inh)
CCOC(=O)C1CCCN(C(=O)c2ccc3nc(-c4cccc(OC)c4)oc3c2)C1 (configuration not stated)	esBAF inh 47.7
CCc1cccc(CC)c1NC(=O)COC(=O)c1cccc(S(=O)(=O)N2CCc3ccccc3C2)c1	none (no result: esBAF inh)
CCCN(CCC)C1CC(=O)N(Cc2ccccc2)C1=O (configuration not stated)	HSF1 inhib inconclusive
N#CC1CC(c2ccc([N+](=O)[O-])cc2)=NN1c1ccc([N+](=O)[O-])cc1 (configuration not stated)	Vif inh 89
O=C(Nc1ccc(F)cc1)c1nsc(Cl)c1Cl	none
O=C(NC1CCCCC1)C1CCN(c2nccs2)CC1	HSF1 inhib -58
COc1ccc(-c2nnc(SC(C)C(=O)NNC(=O)c3ccc(C)cc3)o2)cc1 (configuration not stated)	none (no result: esBAF inh)
O=[N+]([O-])c1ccc(N/N=C/c2cn(-c3ccccc3)nc2-c2ccccc2)cc1	HSF-1 act 63.5
COCC(=O)Nc1ccc2c(c1)C(=O)N(C)C[C@@H](OC)[C@@H](C)CN(C(=O)Cc1ccccn1)[C@H](C)CO2	none (no result: HSF-1 act, HSF1 inhib, Vif inh)
O=C(c1cc(Br)c[nH]1)N1CCSCC1	HSF1 inhib -84.4
Cn1c(CNc2ccc(F)cc2)nc2ccccc21	esBAF inh 68.5
COC(=O)c1c(-c2ccccc2)csc1NC(=O)c1ccco1	esBAF inh 98, HSF-1 act 74
O=C1CCC(=O)N1c1ccc(-c2nc3ccccc3s2)cc1	HSF1 inhib -72
C[C@@H]1CN([C@H](C)CO)C(=O)c2cc(-c3ccc(C#N)cc3)cnc2O[C@H]1CN(C)Cc1cncnc1	none (no result: HSF-1 act, HSF1 inhib, Vif inh)
O=C(CSc1nc2ncccc2[nH]1)NCc1ccccc1	none
COc1ccc(NC(=O)C2CCCN(c3ncccn3)C2)cc1 (configuration not stated)	none
COc1ccc(CNC2CCCc3ccccc32)cc1OC (configuration not stated)	none
Cc1ccsc1C(=O)OCC(=O)NC1CC1	none (no result: HSF-1 act, HSF1 inhib)
O=C1Nc2ccccc2Nc2ncccc21	none
COc1ccc(OCC(=O)Nc2ccccc2O)cc1	HSF-1 act 75
